Results: the supplement of paper PMC10849652
Of roughly 7,900 targets only a part is listed; those with a hit were picked by preference. About 0.6% of all pairs of compound and target were hits. Values without a mark were called inactive.

Assays:
Assay in all cases: log2 fold change, soluble protein after heating vs DMSO (PISA); higher = thermal stabilisation; K562 cells, 10 uM, 30 min; active = over 0.2 and 3.5 SD of the protein, either way, in both replicates (recomputed)
[1] = compound: CC[C@@H]1C(=O)N(C)c2cnc(Nc3ccc(C(=O)NC4CCN(C)CC4)cc3OC)nc2N1C1CCCC1
Summary of the method: (§1)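 Thermal stability values are relative to control samples and come from duplicates. They are expressed as log2 fold changes. For measurement, K562 cells (2×10^6 cells/mL) received 10 μM compound for 30 min, and aliquots were heated for 3 min over 48°C-58°C, pooled, and extracted at 4°C in PBS with 0.5% NP-40. Soluble protein, the supernatant after 21,000xg for 90 min, was quantified by TMTpro 16plex LC-MS/MS with equalised channel sums.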

volasertib = compound: CC[C@@H]1C(=O)N(C)c2cnc(Nc3ccc(C(=O)N[C@H]4CC[C@H](N5CCN(CC6CC6)CC5)CC4)cc3OC)nc2N1C(C)C [volasertib]
Summary of the method: as §1

[2] = compound: CC[C@H](C)N1C=C(C2=C(C=C(C=C21)C3=CN=C(C=C3)N4CCNCC4)C(=O)NCC5=C(C=C(NC5=O)C)C)C
Summary of the method: as §1

epoxomicin = compound: CC[C@H](C)[C@@H](C(=O)N[C@@H]([C@@H](C)O)C(=O)N[C@@H](CC(C)C)C(=O)[C@]1(CO1)C)NC(=O)[C@H]([C@@H](C)CC)N(C)C(=O)C [epoxomicin]
Summary of the method: as §1

[3] = compound: CCn1c(C(=O)N(C2CC2)C2CC2)cc2c3c(ncn3C)c(Nc3cc(C)n(C)n3)nc21
Summary of the method: as §1

[4] = compound: CCn1cc(-c2ccnc3[nH]c(-c4cccc(CN(C)C)c4)cc23)c(-c2ccc(NC(=O)N(C)C)cc2)n1
Summary of the method: as §1

[5] = compound: CN(C)CC(=O)Nc1ccc2[nH]c(=O)c3ccccc3c2c1
Summary of the method: as §1

rosiglitazone = compound: CN(CCOC1=CC=C(C=C1)C[C@H]2C(=O)NC(=O)S2)C3=CC=CC=N3 (racemic) [rosiglitazone]
Summary of the method: as §1

[6] = compound: CN1C2=C(C3=C1C(=O)N(N=C3)CC4=CC(=CC=C4)N)SC(=C2)S(=O)C
Summary of the method: as §1

[7] = compound: CN1CCC(CNc2ccc3ncc(-c4cccc(OC(F)(F)F)c4)n3n2)CC1
Summary of the method: as §1

saracatinib = compound: CN1CCN(CCOc2cc(OC3CCOCC3)c3c(Nc4c(Cl)ccc5c4OCO5)ncnc3c2)CC1 [saracatinib]
Summary of the method: as §1

sotrastaurin = compound: CN1CCN(c2nc(C3=C(c4c[nH]c5ccccc45)C(=O)NC3=O)c3ccccc3n2)CC1 [sotrastaurin]
Summary of the method: as §1

alvocidib = compound: CN1CC[C@H](c2c(O)cc(O)c3c(=O)cc(-c4ccccc4Cl)oc23)[C@H](O)C1 [alvocidib]
Summary of the method: as §1

Tubastatin A = compound: CN1CCc2c(c3ccccc3n2Cc2ccc(C(=O)NO)cc2)C1 [Tubastatin A]
Summary of the method: as §1

[8] = compound: CNC(=O)C1=CC=CC=C1NC2=NC(=NC=C2Cl)NC3=C(C=C(C=C3)N4CCOCC4)OC
Summary of the method: as §1

defactinib = compound: CNC(=O)c1ccc(Nc2ncc(C(F)(F)F)c(NCc3nccnc3N(C)S(C)(=O)=O)n2)cc1 [defactinib]
Summary of the method: as §1

rucaparib = compound: CNCc1ccc(-c2[nH]c3cc(F)cc4c3c2CCNC4=O)cc1 [rucaparib]
Summary of the method: as §1

[9] = compound: CNc1nc(-c2ccc3c(N)n[nH]c3c2)cc(N2C[C@@H](C(=O)NC3CCCCC3)CC[C@H]2C)n1
Summary of the method: as §1

encorafenib = compound: COC(=O)N[C@@H](C)CNc1nccc(-c2cn(C(C)C)nc2-c2cc(Cl)cc(NS(C)(=O)=O)c2F)n1 [encorafenib]
Summary of the method: as §1

[10] = compound: COC(=O)[C@H](CCSC)NC(=O)C1=C(C=C(C=C1)NC[C@H](CS)N)C2=CC=CC=C2
Summary of the method: as §1

Chain of UniProt Q04446 (Q04446 whole entry, looked up): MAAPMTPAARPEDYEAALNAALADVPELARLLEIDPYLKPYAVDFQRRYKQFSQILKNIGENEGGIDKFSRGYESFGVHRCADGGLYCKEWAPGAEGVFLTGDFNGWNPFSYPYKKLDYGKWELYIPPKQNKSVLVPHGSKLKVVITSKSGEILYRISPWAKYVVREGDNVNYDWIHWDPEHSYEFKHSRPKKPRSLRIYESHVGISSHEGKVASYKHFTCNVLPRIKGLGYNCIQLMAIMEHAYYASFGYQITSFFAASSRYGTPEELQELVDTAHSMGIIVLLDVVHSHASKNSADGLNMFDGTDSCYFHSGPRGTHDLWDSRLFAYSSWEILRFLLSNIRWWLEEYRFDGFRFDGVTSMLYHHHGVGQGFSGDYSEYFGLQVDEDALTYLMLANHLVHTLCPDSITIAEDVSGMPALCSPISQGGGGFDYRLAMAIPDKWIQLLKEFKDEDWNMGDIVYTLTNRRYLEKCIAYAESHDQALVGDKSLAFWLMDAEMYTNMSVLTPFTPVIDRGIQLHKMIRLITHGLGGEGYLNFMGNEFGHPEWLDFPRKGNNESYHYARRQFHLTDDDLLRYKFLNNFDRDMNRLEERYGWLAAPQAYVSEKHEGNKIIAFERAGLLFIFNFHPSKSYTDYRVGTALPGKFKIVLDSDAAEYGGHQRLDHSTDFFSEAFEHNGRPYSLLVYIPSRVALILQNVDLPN
Chain of UniProt Q9BTY2 (Q9BTY2 whole entry, looked up): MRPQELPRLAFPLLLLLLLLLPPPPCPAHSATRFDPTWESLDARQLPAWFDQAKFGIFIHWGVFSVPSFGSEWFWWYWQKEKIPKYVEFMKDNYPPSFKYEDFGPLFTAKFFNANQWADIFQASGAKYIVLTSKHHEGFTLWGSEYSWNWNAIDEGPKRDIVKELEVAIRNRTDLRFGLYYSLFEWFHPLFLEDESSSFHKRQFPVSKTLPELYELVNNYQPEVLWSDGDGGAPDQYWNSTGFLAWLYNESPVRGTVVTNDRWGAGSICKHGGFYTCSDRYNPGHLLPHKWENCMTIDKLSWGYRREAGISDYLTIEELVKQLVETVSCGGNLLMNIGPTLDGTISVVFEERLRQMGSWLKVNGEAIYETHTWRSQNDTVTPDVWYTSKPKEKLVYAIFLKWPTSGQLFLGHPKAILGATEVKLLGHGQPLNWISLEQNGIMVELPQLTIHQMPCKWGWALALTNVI
Chain of UniProt Q53R41 (Q53R41 whole entry, looked up): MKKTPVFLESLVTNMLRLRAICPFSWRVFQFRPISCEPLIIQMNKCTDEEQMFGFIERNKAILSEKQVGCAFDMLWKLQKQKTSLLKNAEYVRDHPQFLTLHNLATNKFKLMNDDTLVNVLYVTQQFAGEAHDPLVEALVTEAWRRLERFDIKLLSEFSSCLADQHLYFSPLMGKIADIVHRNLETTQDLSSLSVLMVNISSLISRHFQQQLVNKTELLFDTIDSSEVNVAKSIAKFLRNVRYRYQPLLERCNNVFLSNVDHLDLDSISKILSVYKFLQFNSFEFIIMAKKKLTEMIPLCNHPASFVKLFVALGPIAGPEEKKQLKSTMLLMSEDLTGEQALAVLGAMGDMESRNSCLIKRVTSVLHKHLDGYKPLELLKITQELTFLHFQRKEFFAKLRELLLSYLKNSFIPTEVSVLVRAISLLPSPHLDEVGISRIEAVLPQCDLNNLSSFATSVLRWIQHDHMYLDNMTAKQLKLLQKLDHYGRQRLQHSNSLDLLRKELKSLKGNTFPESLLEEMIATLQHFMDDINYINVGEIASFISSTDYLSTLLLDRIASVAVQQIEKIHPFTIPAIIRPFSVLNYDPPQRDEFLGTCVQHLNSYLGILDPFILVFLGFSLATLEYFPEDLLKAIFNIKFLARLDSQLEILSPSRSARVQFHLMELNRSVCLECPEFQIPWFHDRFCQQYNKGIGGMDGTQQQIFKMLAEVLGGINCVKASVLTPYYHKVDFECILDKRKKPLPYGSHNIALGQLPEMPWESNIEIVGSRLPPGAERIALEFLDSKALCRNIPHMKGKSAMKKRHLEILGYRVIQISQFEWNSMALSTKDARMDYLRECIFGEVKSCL
Chain of UniProt O15117 (O15117 whole entry, looked up): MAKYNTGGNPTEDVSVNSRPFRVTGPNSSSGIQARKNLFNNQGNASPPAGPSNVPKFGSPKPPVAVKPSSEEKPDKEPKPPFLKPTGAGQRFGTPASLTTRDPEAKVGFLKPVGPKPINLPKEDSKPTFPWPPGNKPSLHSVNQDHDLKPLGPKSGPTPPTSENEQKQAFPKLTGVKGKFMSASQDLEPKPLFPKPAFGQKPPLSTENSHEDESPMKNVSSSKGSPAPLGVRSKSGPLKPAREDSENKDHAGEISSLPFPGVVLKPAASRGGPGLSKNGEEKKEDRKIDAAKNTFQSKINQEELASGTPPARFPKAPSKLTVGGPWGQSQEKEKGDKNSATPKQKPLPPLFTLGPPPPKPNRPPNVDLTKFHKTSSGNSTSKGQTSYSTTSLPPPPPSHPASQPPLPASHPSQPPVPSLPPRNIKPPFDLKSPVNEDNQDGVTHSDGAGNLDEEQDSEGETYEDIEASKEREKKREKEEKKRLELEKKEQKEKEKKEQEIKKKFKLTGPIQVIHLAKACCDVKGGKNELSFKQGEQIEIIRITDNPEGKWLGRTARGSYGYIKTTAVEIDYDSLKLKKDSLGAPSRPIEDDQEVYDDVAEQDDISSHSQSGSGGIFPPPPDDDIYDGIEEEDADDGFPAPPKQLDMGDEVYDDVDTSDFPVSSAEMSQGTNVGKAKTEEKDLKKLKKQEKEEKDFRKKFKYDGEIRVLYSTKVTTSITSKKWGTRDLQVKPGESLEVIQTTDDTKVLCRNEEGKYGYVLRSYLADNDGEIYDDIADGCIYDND
Chain of UniProt P02679 (P02679 whole entry, looked up): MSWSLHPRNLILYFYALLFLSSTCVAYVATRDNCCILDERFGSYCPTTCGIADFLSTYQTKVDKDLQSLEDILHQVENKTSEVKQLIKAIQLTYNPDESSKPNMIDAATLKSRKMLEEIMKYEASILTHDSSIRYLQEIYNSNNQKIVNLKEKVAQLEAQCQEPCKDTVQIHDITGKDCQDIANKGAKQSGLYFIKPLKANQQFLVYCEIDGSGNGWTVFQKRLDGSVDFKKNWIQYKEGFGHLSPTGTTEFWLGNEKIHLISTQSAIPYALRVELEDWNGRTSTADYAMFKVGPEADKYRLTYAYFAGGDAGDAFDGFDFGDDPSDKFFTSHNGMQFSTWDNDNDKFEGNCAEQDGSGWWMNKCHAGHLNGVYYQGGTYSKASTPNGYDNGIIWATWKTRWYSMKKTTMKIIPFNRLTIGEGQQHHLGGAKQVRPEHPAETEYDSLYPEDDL
Chain of UniProt O43824 (O43824 whole entry, looked up): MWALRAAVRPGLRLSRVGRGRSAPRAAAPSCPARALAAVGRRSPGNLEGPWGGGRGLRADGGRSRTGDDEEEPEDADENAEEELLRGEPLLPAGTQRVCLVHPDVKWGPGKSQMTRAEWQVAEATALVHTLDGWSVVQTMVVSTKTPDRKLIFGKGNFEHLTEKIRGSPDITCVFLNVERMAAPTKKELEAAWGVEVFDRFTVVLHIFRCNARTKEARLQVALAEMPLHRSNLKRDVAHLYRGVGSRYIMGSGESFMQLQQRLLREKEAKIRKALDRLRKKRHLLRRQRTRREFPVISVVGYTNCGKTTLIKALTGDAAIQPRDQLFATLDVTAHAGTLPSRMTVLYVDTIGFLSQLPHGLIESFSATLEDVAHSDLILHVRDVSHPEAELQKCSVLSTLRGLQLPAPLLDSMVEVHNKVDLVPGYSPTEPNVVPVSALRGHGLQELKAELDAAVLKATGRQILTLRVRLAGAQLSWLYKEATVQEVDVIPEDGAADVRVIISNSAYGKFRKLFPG
Chain of UniProt Q969S8 (Q969S8 whole entry, looked up): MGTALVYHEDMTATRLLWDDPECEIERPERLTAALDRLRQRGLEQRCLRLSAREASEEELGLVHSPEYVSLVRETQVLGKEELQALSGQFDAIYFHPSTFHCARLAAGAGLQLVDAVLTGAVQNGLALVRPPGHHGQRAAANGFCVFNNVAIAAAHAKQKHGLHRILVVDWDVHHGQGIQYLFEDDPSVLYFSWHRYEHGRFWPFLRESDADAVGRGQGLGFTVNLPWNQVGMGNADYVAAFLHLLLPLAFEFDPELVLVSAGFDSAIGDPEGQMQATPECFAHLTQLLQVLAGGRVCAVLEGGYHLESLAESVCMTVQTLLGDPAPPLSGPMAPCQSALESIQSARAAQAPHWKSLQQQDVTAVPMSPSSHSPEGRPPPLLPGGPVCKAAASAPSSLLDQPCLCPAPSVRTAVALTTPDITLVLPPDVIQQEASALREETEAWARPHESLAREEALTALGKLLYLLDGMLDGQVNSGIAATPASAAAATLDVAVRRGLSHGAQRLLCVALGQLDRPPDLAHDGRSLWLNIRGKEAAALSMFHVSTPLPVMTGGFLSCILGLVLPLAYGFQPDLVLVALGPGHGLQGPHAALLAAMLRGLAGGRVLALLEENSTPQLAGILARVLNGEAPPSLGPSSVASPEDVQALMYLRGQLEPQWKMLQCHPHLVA
Chain of UniProt Q9NZC3 (Q9NZC3 whole entry, looked up): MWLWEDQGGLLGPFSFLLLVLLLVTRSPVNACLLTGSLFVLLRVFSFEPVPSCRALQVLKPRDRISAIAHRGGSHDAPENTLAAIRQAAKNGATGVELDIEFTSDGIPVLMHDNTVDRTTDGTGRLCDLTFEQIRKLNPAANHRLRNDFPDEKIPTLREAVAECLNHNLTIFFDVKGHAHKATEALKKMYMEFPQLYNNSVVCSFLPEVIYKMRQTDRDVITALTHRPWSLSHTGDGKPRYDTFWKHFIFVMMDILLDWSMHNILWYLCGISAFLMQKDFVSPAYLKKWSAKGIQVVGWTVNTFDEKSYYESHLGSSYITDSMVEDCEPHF
Chain of UniProt Q9H4G4 (Q9H4G4 whole entry, looked up): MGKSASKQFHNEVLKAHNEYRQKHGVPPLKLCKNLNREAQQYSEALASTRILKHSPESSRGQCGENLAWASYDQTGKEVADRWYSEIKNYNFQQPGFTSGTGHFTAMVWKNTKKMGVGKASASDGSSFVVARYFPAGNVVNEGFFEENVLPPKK

Target	log2 fold change [1]	log2 fold change (volasertib)	log2 fold change [2]	log2 fold change (epoxomicin)	log2 fold change [3]	log2 fold change [4]	log2 fold change [5]	log2 fold change (rosiglitazone)	log2 fold change [6]	log2 fold change [7]	log2 fold change (saracatinib)	log2 fold change (sotrastaurin)	log2 fold change (alvocidib)	log2 fold change (Tubastatin A)	log2 fold change [8]	log2 fold change (defactinib)	log2 fold change (rucaparib)	log2 fold change [9]	log2 fold change (encorafenib)	log2 fold change [10]
FARS2 (UniProt O95363)	0.01	-0.172	0.109	-0.034	0.036	-0.052	-0.036	0.086	-0.002	-0.319 (active)	-0.026	-0.003	-0.158	-0.045	0.075	-0.023	-0.026	0.074	0.026	-0.054
FYB1 isoform 3 (UniProt O15117)	-0.018	-0.201	0.263	0.052	-0.057	-0.008	0.019	0.115	-0.068	-0.246	0.007	-0.101	–	-0.018	0	-0.112	0.028	-0.076	0.074	-0.01
GDE1 (UniProt Q9NZC3)	0.033	0.053	-0.092	-0.046	0.002	–	-0.049	-0.003	-0.016	–	0.029	0.051	-0.059	-0.316 (active)	-0.003	-0.017	0.009	0.01	-0.017	0.024
HDDC2 (UniProt Q7Z4H3)	0.008	0.08	0.014	-0.006	0.034	-0.063	0.025	0.035	-0.102	-0.066	0.045	0.042	-0.049	0.015	0.007	-0.014	-0.014	0.063	0.014	-0.013
FUCA2 (UniProt Q9BTY2)	-1.11 (active)	-1.04 (active)	0.001	-0.024	0.007	0.003	-0.019	-0.023	-0.033	-0.029	-0.013	-0.021	-0.003	-0.026	0.028	-0.045	-0.139	0.003	0.012	0.038
GLIPR2 (UniProt Q9H4G4)	-0.047	0.163	–	-0.088	-0.041	-0.032	-0.117	0.151	-0.084	-0.239	0.002	-0.027	0.054	-0.002	0.036	0.047	0.015	0.035	-0.062	-0.013
FGG (UniProt P02679)	–	-0.042	–	–	–	0.035	–	–	–	0.137	–	–	–	–	–	–	–	–	–	–
FIBP (UniProt O43427)	0.164	-0.093	–	-0.023	-0.026	-0.023	-0.043	-0.012	-0.072	-0.229	-0.074	-0.05	-0.01	0.07	0.002	-0.046	0.395 (active)	-0.085	0.039	0.004
GBE1 (UniProt Q04446)	0.042	-0.61 (active)	–	0.168	0.016	–	0.058	-0.128	0.071	–	-0.252	–	-0.084	0.055	-0.027	-0.195	-0.132	0.076	0.062	-0.034
FCF1 (UniProt Q9Y324)	0.095	0.108	–	-0.003	–	0.134	-0.041	–	0.107	0.219	-0.111	-0.116	–	0.07	–	0.26	0.187	0.2	0.121	-0.044
HSPA2 (UniProt P54652)	–	–	-0.014	–	-0.012	–	–	0.02	–	–	–	0.038	–	–	0.809 (active)	–	–	–	–	–
HNRNPK isoform 3 (UniProt P61978)	0.121	–	-0.062	-0.035	0.034	0.032	0.012	-0.035	-0.057	0.076	0.04	0.059	–	0.034	-0.05	0.096	0.032	-0.035	-0.041	-0.028
FAT2 (UniProt Q9NYQ8)	0.011	0.029	–	-0.047	-0.183	-0.023	-0.06	-0.27	-0.023	0.109	-0.243	–	0.083	0.144	-0.206	0.011	-0.007	0.021	0.094	0.001
HNRNPUL1 (UniProt M0R247)	-0.072	0.16	-0.101	–	0.121	–	–	–	0.21	–	-0.327	0.128	0.326	-0.054	-0.145	–	0.09	-0.431	-0.086	–
FASTKD1 (UniProt Q53R41)	-0.023	–	-0.088	0.155	-0.151	0.051	0.064	0.014	0.072	-0.188	-0.118	-0.046	-0.12	0.037	0.037	-0.22	-0.093	0.112	0.026	-0.02
GPS2 (UniProt Q13227)	0.151	-0.072	0.082	0.016	-0.011	–	0.068	0.027	–	–	–	-0.007	–	0.033	0.008	-0.079	0.02	–	0.041	-0.025
GTPBP6 (UniProt O43824)	-0.07	–	-0.041	0.026	0.025	-0.079	0.034	0.299	-0.13	-0.007	0.049	-0.011	0.015	-0.03	-0.149	-0.013	0.053	0.007	-0.086	0.057
HDAC10 (UniProt Q969S8)	-0.113	-0.041	0.028	–	-0.005	-0.179	0.224	0.12	-0.107	0.055	-0.04	–	0.011	0.458	0.108	0.067	0.024	-0.02	0.024	-0.137
H3-3A (UniProt P84243)	-0.083	-0.239	0.147	–	-0.123	–	-0.083	0.076	0.045	–	-0.094	-0.356	-0.063	0.203	0.002	0	0.031	0.189	0.034	0.102
GREB1 (UniProt Q4ZG55)	–	–	–	-0.081	-0.108	–	-0.095	–	–	–	–	-0.175	0.123	0.264	-0.113	-0.008	–	–	–	-0.112
